From PubChem BioAssay (NCI)
The panel holds about 83,000 compounds, 20% with a hit somewhere; the sample as a whole holds those more often.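 Each cell line was grown in a 96-well plate and treated with one concentration of compound for 48 hours. Values below 10 were considered active.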 A number with no mark means an inactive call. Active and inactive are the calls of the source.

Tested on: SF-539 CNS
Experiment: NCI-60 one-dose screen, 48 h (100 = growth as untreated, 0 = no growth, -100 = all killed)
Details: 10 µM

SMILES	growth
COc1ccc2nc(C)cc(Nc3ccc(Cl)cc3)c2c1	104%
COc1cc(-c2nc3ccc(C)cc3[nH]2)ccc1OCc1nnc(-c2ccc(CC(C)C)cc2)o1	91.7%
Cc1noc(C)c1-c1ccc2nc(NC(=O)[C@H]3CCN(C#N)C3)cn2c1	82.3%
COc1ccc(COC(=O)CC(C)C)cc1	96.1%
Cc1ccc(-n2nnc3c(sc4ccccc43)c2=O)cc1	57.2%
Nc1ccn([C@@H]2O[C@H](COP(=O)(O)O[C@@H]3C[C@H](n4cc(F)c(=O)[nH]c4=O)O[C@@H]3COP(=O)(O)O[C@@H]3C[C@H](n4cc(F)c(=O)[nH]c4=O)O[C@@H]3COP(=O)(O)O[C@@H]3C[C@H](n4cc(F)c(=O)[nH]c4=O)O[C@@H]3COP(=O)(O)O[C@@H]3C[C@H](n4cc(F)c(=O)[nH]c4=O)O[C@@H]3COP(=O)(O)O[C@@H]3C[C@H](n4cc(F)c(=O)[nH]c4=O)O[C@@H]3COP(=O)(O)O[C@@H]3C[C@H](n4cc(F)c(=O)[nH]c4=O)O[C@@H]3COP(=O)(O)O[C@@H]3C[C@H](n4cc(F)c(=O)[nH]c4=O)O[C@@H]3COP(=O)(O)O[C@@H]3C[C@H](n4cc(F)c(=O)[nH]c4=O)O[C@@H]3COP(=O)(O)O[C@@H]3C[C@H](n4cc(F)c(=O)[nH]c4=O)O[C@@H]3COP(=O)(O)O[C@@H]3C[C@H](n4cc(F)c(=O)[nH]c4=O)O[C@@H]3COP(=O)(O)OCCOCCOCCOCCOCCOCCO)[C@H](O)C2O)c(=O)n1 (some centres undefined)	10.2%
COc1ccc(-c2nnc(COc3ccc(NC(=O)Nc4cccc(C(F)(F)F)c4)cc3F)o2)cc1	57.6%
Fc1ccc(Nc2ccnc(N3CCN(c4ccnc5cc(Cl)ccc45)CC3)n2)cc1	51.4%
CCOC(=O)c1cc(-c2ccccc2)nc(N)n1	94.5%
CC1(CO)CCCC12OCCO2 (centres undefined)	96.2%
CCc1c(C)[nH]c(=O)c(C(N)=O)c1C#N	92.9%
CCOc1ccc2c(c1)CC[C@@H]1[C@@H]2CC[C@]2(C)[C@@H](O)[C@@H](O)C[C@@H]12	103%
COc1ccc(OC)c([N+](=O)[O-])c1C=O	105%
CCOC(=O)Nc1ccc2c(c1)C(=O)N(CC)c1ccccc1O2	4.79% (active)
Cc1ccc(C)c2c1sc1nc3n[nH]c(N)c3c(=N)n12	101%
c1ccc(CC(NCCNC(Cc2ccccc2)c2ccccc2)c2ccccc2)cc1 (centres undefined)	32.3%
Cc1ccc2nc(-c3ccc(OCC(=O)N=Nc4c(O)[nH]c5ccccc45)cc3)[nH]c2c1	100%
COc1ccc2c(=O)cc(C(Cl)(Cl)Cl)oc2c1	-27.4% (active)
c1ccc(OCCC[P+](c2ccccc2)(c2ccccc2)c2ccccc2)cc1	13.6%
COc1cc(CSc2nc3ccc(C)cc3c(=O)n2Cc2ccccc2)cc(OC)c1OC	-16.4% (active)
C[N+]1=C(/C=C/c2ccc(I)cc2)C(C)(C)c2ccccc21	98.7%
COc1ccccc1S(=O)(=O)Nc1ccc2c(c1)CN(C)C(=O)N2	50.1%
CCC(O)c1ccc(Br)cc1NC(=O)c1cccc(Cl)c1 (centres undefined)	2.67% (active)
CCCCn1c(=O)[nH]c(N)c(C(c2ccc(Cl)cc2)c2c(N)[nH]c(=O)n(CCCC)c2=O)c1=O	43.9%
COc1ccc(C(=O)/C=C/c2cc(-c3ccc4c(c3)OCO4)n[nH]2)cc1OC	42.2%
COc1ccc2oc(=O)cc(C(c3ccc[nH]3)c3ccc[nH]3)c2c1	1.28% (active)

Tested on: UACC-257 melanoma
Experiment: as above
Details: 10 µM

SMILES	growth
CCCCCCCCCCCC(=O)NCCCN(C)C	94.7%
Nc1ccc(C2=CC(c3ccc(Cl)cc3)N3C=CSC3=N2)cc1 (centres undefined)	-78.1% (active)
CC(=O)n1nc(C(=O)OC(C)(C)C)c2cc(F)c(F)cc21	113%
COC(=O)c1c(C)nc(Nc2nc3ccccc3s2)nc1-c1ccc(Cl)cc1Cl	111%
O=C(O)CCCCSCCCCC(=O)O	89.7%
COc1cc(-c2nc3ccc(C)cc3[nH]2)ccc1OCC(=O)N=Nc1c(O)[nH]c2ccccc12	13.8%
CC1=CSC2=NC(c3ccc(Cl)c(Cl)c3)=CC(c3ccc(Cl)cc3)N12 (centres undefined)	18.7%
COc1ccc(Nc2ccnc(N3CCN(c4ccnc5cc(Cl)ccc45)CC3)n2)cc1	-1.27% (active)
Cn1cnc([N+](=O)[O-])c1/C=C1\Oc2ccc(Cl)cc2C1=O	84.9%
CCOC(=O)Cn1nnc(-c2ccc(OCc3ccccc3F)cc2)n1	87.5%
COc1ccc(/C(CS(=O)(=O)c2ccccc2)=N\O)cc1	95.8%
COc1ccc(S(=O)(=O)Nc2cc(/C=C\c3cc(OC)c(OC)c(OC)c3)ccc2OC)cc1	47.7%
COc1ccc2nc(C)cc(Nc3ccc(Cl)cc3)c2c1	99.4%
COc1cc(-c2nc3ccc(C)cc3[nH]2)ccc1OCc1nnc(-c2ccc(CC(C)C)cc2)o1	96.8%
Cc1noc(C)c1-c1ccc2nc(NC(=O)[C@H]3CCN(C#N)C3)cn2c1	82.1%
COc1ccc(COC(=O)CC(C)C)cc1	87.7%
Cc1ccc(-n2nnc3c(sc4ccccc43)c2=O)cc1	83%
Nc1ccn([C@@H]2O[C@H](COP(=O)(O)O[C@@H]3C[C@H](n4cc(F)c(=O)[nH]c4=O)O[C@@H]3COP(=O)(O)O[C@@H]3C[C@H](n4cc(F)c(=O)[nH]c4=O)O[C@@H]3COP(=O)(O)O[C@@H]3C[C@H](n4cc(F)c(=O)[nH]c4=O)O[C@@H]3COP(=O)(O)O[C@@H]3C[C@H](n4cc(F)c(=O)[nH]c4=O)O[C@@H]3COP(=O)(O)O[C@@H]3C[C@H](n4cc(F)c(=O)[nH]c4=O)O[C@@H]3COP(=O)(O)O[C@@H]3C[C@H](n4cc(F)c(=O)[nH]c4=O)O[C@@H]3COP(=O)(O)O[C@@H]3C[C@H](n4cc(F)c(=O)[nH]c4=O)O[C@@H]3COP(=O)(O)O[C@@H]3C[C@H](n4cc(F)c(=O)[nH]c4=O)O[C@@H]3COP(=O)(O)O[C@@H]3C[C@H](n4cc(F)c(=O)[nH]c4=O)O[C@@H]3COP(=O)(O)O[C@@H]3C[C@H](n4cc(F)c(=O)[nH]c4=O)O[C@@H]3COP(=O)(O)OCCOCCOCCOCCOCCOCCO)[C@H](O)C2O)c(=O)n1 (some centres undefined)	44.7%
COc1ccc(-c2nnc(COc3ccc(NC(=O)Nc4cccc(C(F)(F)F)c4)cc3F)o2)cc1	71.8%

SMILES	growth
Fc1ccc(Nc2ccnc(N3CCN(c4ccnc5cc(Cl)ccc45)CC3)n2)cc1	61.1%
CCOC(=O)c1cc(-c2ccccc2)nc(N)n1	101%
CC1(CO)CCCC12OCCO2 (centres undefined)	99.8%
CCc1c(C)[nH]c(=O)c(C(N)=O)c1C#N	92.5%
CCOc1ccc2c(c1)CC[C@@H]1[C@@H]2CC[C@]2(C)[C@@H](O)[C@@H](O)C[C@@H]12	95.4%
COc1ccc(OC)c([N+](=O)[O-])c1C=O	84.1%
CCOC(=O)Nc1ccc2c(c1)C(=O)N(CC)c1ccccc1O2	64.1%
Cc1ccc(C)c2c1sc1nc3n[nH]c(N)c3c(=N)n12	104%
c1ccc(CC(NCCNC(Cc2ccccc2)c2ccccc2)c2ccccc2)cc1 (centres undefined)	48.5%
Cc1ccc2nc(-c3ccc(OCC(=O)N=Nc4c(O)[nH]c5ccccc45)cc3)[nH]c2c1	103%
COc1ccc2c(=O)cc(C(Cl)(Cl)Cl)oc2c1	-48.9% (active)
c1ccc(OCCC[P+](c2ccccc2)(c2ccccc2)c2ccccc2)cc1	-10.9% (active)
COc1cc(CSc2nc3ccc(C)cc3c(=O)n2Cc2ccccc2)cc(OC)c1OC	47.4%
C[N+]1=C(/C=C/c2ccc(I)cc2)C(C)(C)c2ccccc21	104%
COc1ccccc1S(=O)(=O)Nc1ccc2c(c1)CN(C)C(=O)N2	33.8%
CCC(O)c1ccc(Br)cc1NC(=O)c1cccc(Cl)c1 (centres undefined)	7.67% (active)
CCCCn1c(=O)[nH]c(N)c(C(c2ccc(Cl)cc2)c2c(N)[nH]c(=O)n(CCCC)c2=O)c1=O	41%
COc1ccc(C(=O)/C=C/c2cc(-c3ccc4c(c3)OCO4)n[nH]2)cc1OC	109%
COc1ccc2oc(=O)cc(C(c3ccc[nH]3)c3ccc[nH]3)c2c1	32.5%
